Laboratory results: PubChem BioAssay (NCATS)
Records with an inconclusive call do not appear. Calls of active or inactive are those of the source. Calls come from the whole dose curve; as a rule, active = well fitted cell-killing curve with a large enough effect; inconclusive = small, poorly fitted or top-dose-only effect, or effect the other way; inactive = flat fitted curve, though single readings scatter.

How the values were obtained:
Experiment in all cases: Primary qHTS to identify gynecologic anti-cancer compounds using libraries of approved drugs and bioactive compounds (AID 1345084); note: nearly all actives have a fitted effect of over 55% in size
C33A = conditions: Gynecologic cancer cell panel viability, ATPlite luminescence, 48 h; series mostly up to 57.5 µM
In short: (§1)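 In this quantitative HTS, cell killing is estimated from loss of ATP-dependent luciferase light. Cells see five compound concentrations over a 48 h exposure.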

CAOV3 = conditions: Gynecologic cancer cell panel viability, ATPlite luminescence, 48 h; series mostly up to 57.5 µM
In short: as §1

CASKI = conditions: Gynecologic cancer cell panel viability, ATPlite luminescence, 48 h; series mostly up to 57.5 µM
In short: as §1

Es-2 = conditions: Gynecologic cancer cell panel viability, ATPlite luminescence, 48 h; series mostly up to 57.5 µM
In short: as §1

HeLa = conditions: Gynecologic cancer cell panel viability, ATPlite luminescence, 48 h; series mostly up to 57.5 µM
In short: as §1

Hek293T = conditions: Gynecologic cancer cell panel viability, ATPlite luminescence, 48 h, control line for the selectivity index; series mostly up to 57.5 µM
In short: as §1

JEG-3 = conditions: Gynecologic cancer cell panel viability, ATPlite luminescence, 48 h; series mostly up to 57.5 µM
In short: as §1

OV90 = conditions: Gynecologic cancer cell panel viability, ATPlite luminescence, 48 h; series mostly up to 57.5 µM
In short: as §1

PA-1 = conditions: Gynecologic cancer cell panel viability, ATPlite luminescence, 48 h; series mostly up to 57.5 µM
In short: as §1

SKOV3 = conditions: Gynecologic cancer cell panel viability, ATPlite luminescence, 48 h; series mostly up to 57.5 µM
In short: as §1

Tov-21-G = conditions: Gynecologic cancer cell panel viability, ATPlite luminescence, 48 h; series mostly up to 57.5 µM
In short: as §1

Tov112D = conditions: Gynecologic cancer cell panel viability, ATPlite luminescence, 48 h; series mostly up to 57.5 µM
In short: as §1
% is set by controls: 0 for no effect and ±100 for the full control effect.

COC(=O)C12C(=O)C(C)=C(O)C1(C)C(C)=CC1C3(CO)CCC(O)C(C)(C)C3CCC12C (stereo unspecified)
inactive: Potency (C33A) | Potency (CAOV3) | Potency (CASKI) | Potency (Es-2) | Potency (HeLa) | Potency (Hek293T) | Potency (JEG-3) | Potency (OV90) | Potency (PA-1) | Potency (SKOV3) | Potency (Tov-21-G) | Potency (Tov112D)

CC(=O)N[C@@H](CCCCN)C(=O)N(C)[C@@H](CC(C)C)C(=O)N[C@H](C(=O)N(C)[C@@H](Cc1ccccc1)C(=O)N[C@H](Cc1ccccc1)C(N)=O)C(C)C
inactive: activity change, negative = cytotoxicity (C33A) 18.7% [at 6.55 µM] | activity change, negative = cytotoxicity (CAOV3) 6.22% [at 6.55 µM] | activity change, negative = cytotoxicity (CASKI) 2.04% [at 6.55 µM] | activity change, negative = cytotoxicity (Es-2) -0.643% [at 6.55 µM] | activity change, negative = cytotoxicity (HeLa) 16.5% [at 6.55 µM] | activity change, negative = cytotoxicity (Hek293T) 8.12% [at 6.55 µM] | activity change, negative = cytotoxicity (JEG-3) -0.179% [at 6.55 µM] | activity change, negative = cytotoxicity (OV90) -1.74% [at 6.55 µM] | activity change, negative = cytotoxicity (PA-1) 7.96% [at 6.55 µM] | activity change, negative = cytotoxicity (SKOV3) 0% [at 6.55 µM] | activity change, negative = cytotoxicity (Tov-21-G) 3.25% [at 6.55 µM] | activity change, negative = cytotoxicity (Tov112D) 6.63% [at 6.55 µM]

CC1=C(C)C(=O)OC(C(C)C2CCC3C4CC=C5CC(OC6OC(COC7OC(CO)C(O)C(O)C7O)C(O)C(O)C6O)CC(O)C5(C)C4CCC23C)C1 (stereo unspecified)
inactive: Potency (C33A) | Potency (CAOV3) | Potency (CASKI) | Potency (Es-2) | Potency (HeLa) | Potency (Hek293T) | Potency (JEG-3) | Potency (OV90) | Potency (PA-1) | Potency (SKOV3) | Potency (Tov-21-G) | Potency (Tov112D)

CC(C)=CCC[C@](C)(O[C@@H]1O[C@H](CO)[C@@H](O)[C@H](O)[C@H]1O)[C@H]1CC[C@]2(C)[C@@H]1[C@H](O)CC1[C@@]3(C)CC[C@H](O)C(C)(C)C3[C@@H](O[C@@H]3O[C@H](CO)[C@@H](O)[C@H](O)[C@H]3O)C[C@]12C (stereo partly specified)
inactive: Potency (C33A) | Potency (CAOV3) | Potency (CASKI) | Potency (Es-2) | Potency (HeLa) | Potency (Hek293T) | Potency (JEG-3) | Potency (OV90) | Potency (PA-1) | Potency (SKOV3) | Potency (Tov-21-G) | Potency (Tov112D)

Cc1cn(C2C=CC(CO)O2)c(=O)[nH]c1=O (stereo unspecified)
inactive: Potency (C33A) | Potency (CAOV3) | Potency (CASKI) | Potency (Es-2) | Potency (HeLa) | Potency (Hek293T) | Potency (JEG-3) | Potency (OV90) | Potency (PA-1) | Potency (SKOV3) | Potency (Tov-21-G) | Potency (Tov112D)

CC12CCC3c4ccc(OC5OC(C(=O)O)C(O)C(O)C5O)cc4CCC3C1CCC2O (stereo unspecified)
inactive: Potency (C33A) | Potency (CAOV3) | Potency (CASKI) | Potency (Es-2) | Potency (HeLa) | Potency (Hek293T) | Potency (JEG-3) | Potency (OV90) | Potency (PA-1) | Potency (SKOV3) | Potency (Tov-21-G) | Potency (Tov112D)

COC(=O)/C=C/C12COC(C)(C)C1C(O)C(OC(C)=O)C1(C)C2CCC2(C)C(c3ccoc3)OC(=O)C3OC321 (stereo unspecified)
inactive: Potency (C33A) | Potency (CAOV3) | Potency (CASKI) | Potency (Es-2) | Potency (HeLa) | Potency (Hek293T) | Potency (JEG-3) | Potency (OV90) | Potency (PA-1) | Potency (SKOV3) | Potency (Tov-21-G) | Potency (Tov112D)

CC(O)CO[C@@H]1O[C@H](CO)[C@@H](O)[C@H](O)[C@H]1O (stereo partly specified)
inactive: Potency (C33A) | Potency (CAOV3) | Potency (CASKI) | Potency (Es-2) | Potency (HeLa) | Potency (Hek293T) | Potency (JEG-3) | Potency (OV90) | Potency (PA-1) | Potency (SKOV3) | Potency (Tov-21-G) | Potency (Tov112D)

C=CC(C)(O)CC/C=C(\C)C(=O)OC1C(O)C(CO)OC(OC(=O)C23CCC(C)(C)CC2C2=CCC4C5(C)CCC(OC6OC(COC7OCC(OC(C)=O)C(O)C7OC7OC(COC(C)=O)C(O)C(O)C7O)C(O)C(O)C6O)C(C)(C)C5CCC4(C)C2(C)C(O)C3O)C1OC1OCC(OC2OCC(O)C(OC3OCC(O)C(O)C3O)C2O)C(O)C1O (stereo unspecified)
inactive: activity change, negative = cytotoxicity (C33A) 7.05% [at 6.55 µM] | activity change, negative = cytotoxicity (CAOV3) -2.2% [at 6.55 µM] | activity change, negative = cytotoxicity (CASKI) -3.55% [at 6.55 µM] | activity change, negative = cytotoxicity (Es-2) 1.1% [at 6.55 µM] | activity change, negative = cytotoxicity (HeLa) 16.6% [at 6.55 µM] | activity change, negative = cytotoxicity (Hek293T) 1.48% [at 6.55 µM] | activity change, negative = cytotoxicity (JEG-3) -3.21% [at 6.55 µM] | activity change, negative = cytotoxicity (OV90) -14.1% [at 6.55 µM] | activity change, negative = cytotoxicity (PA-1) -0.479% [at 6.55 µM] | activity change, negative = cytotoxicity (SKOV3) 20.9% [at 6.55 µM] | activity change, negative = cytotoxicity (Tov-21-G) 0.14% [at 6.55 µM] | activity change, negative = cytotoxicity (Tov112D) -2.19% [at 6.55 µM]

COc1cccc(C(=O)N2CCN(C(=O)COc3cccc(C)c3)CC2)c1OC
inactive: Potency (C33A) | Potency (CAOV3) | Potency (CASKI) | Potency (Es-2) | Potency (HeLa) | Potency (Hek293T) | Potency (JEG-3) | Potency (OV90) | Potency (PA-1) | Potency (SKOV3) | Potency (Tov-21-G) | Potency (Tov112D)

CC[C@H]1OC(=O)[C@H](C)[C@@H](O[C@H]2C[C@@](C)(OC)[C@@H](O)[C@H](C)O2)[C@H](C)[C@@H](O[C@@H]2O[C@H](C)C[C@H](N(C)C)[C@H]2O)[C@](C)(O)C[C@@H](C)C(=O)[C@H](C)[C@H]2OC(=O)O[C@@]21C
inactive: Potency (C33A) | Potency (CAOV3) | Potency (CASKI) | Potency (Es-2) | Potency (HeLa) | Potency (Hek293T) | Potency (JEG-3) | Potency (OV90) | Potency (PA-1) | Potency (SKOV3) | Potency (Tov-21-G) | Potency (Tov112D)

C=C[C@]1(C)C=C2CCC3C(C)(CCC[C@@]3(C)C(=O)O)C2CC1 (stereo partly specified)
inactive: Potency (C33A) | Potency (CAOV3) | Potency (CASKI) | Potency (Es-2) | Potency (HeLa) | Potency (Hek293T) | Potency (JEG-3) | Potency (OV90) | Potency (PA-1) | Potency (SKOV3) | Potency (Tov-21-G) | Potency (Tov112D)

O=C(O)C(O[C@@H]1O[C@H](CO[C@@H]2O[C@H](CO)[C@@H](O)[C@H](O)[C@H]2O)[C@@H](O)[C@H](O)[C@H]1O)c1ccccc1 (stereo partly specified)
inactive: Potency (C33A) | Potency (CAOV3) | Potency (CASKI) | Potency (Es-2) | Potency (HeLa) | Potency (Hek293T) | Potency (JEG-3) | Potency (OV90) | Potency (PA-1) | Potency (SKOV3) | Potency (Tov-21-G) | Potency (Tov112D)
